Test results published in the supplement of paper PMC10849652.
Targets with a hit are over-represented here; the source holds about 7,900 in all. About 0.6% of all pairs of compound and target were hits. Values without a mark were called inactive.

Assays:
Test in all cases: log2 fold change, soluble protein after heating vs DMSO (PISA); higher = thermal stabilisation; K562 cells, 10 uM, 30 min; active = over 0.2 and 3.5 SD of the protein, either way, in both replicates (recomputed)
[1] = compound: CC1=C(C=C(C=C1)NC(=O)C2=CC(=CC=C2)C(C)(C)C#N)NC3=CC4=C(C=C3)N=CN(C4=O)C
Method in brief: (§1)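 For each measurement, 10 μM compound was applied for 30 min to K562 cells at 2×10^6 cells/mL. Aliquots were heated for 3 min across 48°C-58°C, pooled, and extracted in PBS with 0.5% NP-40 at 4°C; the supernatant after 21,000xg for 90 min was soluble protein. This was quantified by TMTpro 16plex LC-MS/MS with channel sums equalised, and thermal stability was reported relative to control samples from duplicates, on a log2 fold-change scale.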

[2] = compound: CC1=C(C=C(C=C1)NC(=O)C2=CC(=CC=C2)N(C)C)NC(=O)C3=CC=C(C=C3)O
Method in brief: as §1

[3] = compound: CC1=CC=C(C=C1)SC2=C3C=C(SC3=CN=C2)C(=O)N
Method in brief: as §1

[4] = compound: CCCCN(Cc1ccc(C(=O)NO)cc1)C(=O)Nc1ccccc1 [Nexturastat A]
Method in brief: as §1

[5] = compound: CCCS(=O)(=O)Nc1ccc(F)c(C(=O)c2c[nH]c3ncc(-c4ccc(Cl)cc4)cc23)c1F [vemurafenib]
Method in brief: as §1

[6] = compound: CCCS(=O)(=O)Nc1ccc(F)c(C(=O)c2c[nH]c3ncc(Cl)cc23)c1F
Method in brief: as §1

[7] = compound: CCCc1cc(C)[nH]c(=O)c1CNC(=O)c1cc(-c2ccnc(N3CCN(C)CC3)c2)cc2c1cnn2C(C)C
Method in brief: as §1

[8] = compound: CCN(CC)Cc1ccc2cc(COC(=O)Nc3ccc(C(=O)NO)cc3)ccc2c1 [givinostat]
Method in brief: as §1

[9] = compound: CCN(CCCOc1ccc2c(Nc3cc(CC(=O)Nc4cccc(F)c4)[nH]n3)ncnc2c1)CCOP(=O)(O)O [barasertib]
Method in brief: as §1

[10] = compound: CC[C@@H]1C(=O)N(C)c2cnc(Nc3ccc(C(=O)NC4CCN(C)CC4)cc3OC)nc2N1C1CCCC1
Method in brief: as §1

[11] = compound: CC[C@@H]1C(=O)N(C)c2cnc(Nc3ccc(C(=O)N[C@H]4CC[C@H](N5CCN(CC6CC6)CC5)CC4)cc3OC)nc2N1C(C)C [volasertib]
Method in brief: as §1

[12] = compound: CC[C@H](C)N1C=C(C2=C(C=C(C=C21)C3=CN=C(C=C3)N4CCNCC4)C(=O)NCC5=C(C=C(NC5=O)C)C)C
Method in brief: as §1

[13] = compound: CC[C@H](C)[C@@H](C(=O)N[C@@H]([C@@H](C)O)C(=O)N[C@@H](CC(C)C)C(=O)[C@]1(CO1)C)NC(=O)[C@H]([C@@H](C)CC)N(C)C(=O)C [epoxomicin]
Method in brief: as §1

[14] = compound: CCn1c(C(=O)N(C2CC2)C2CC2)cc2c3c(ncn3C)c(Nc3cc(C)n(C)n3)nc21
Method in brief: as §1

[15] = compound: CCn1cc(-c2ccnc3[nH]c(-c4cccc(CN(C)C)c4)cc23)c(-c2ccc(NC(=O)N(C)C)cc2)n1
Method in brief: as §1

[16] = compound: CN(C)CC(=O)Nc1ccc2[nH]c(=O)c3ccccc3c2c1
Method in brief: as §1

[17] = compound: CN(CCOC1=CC=C(C=C1)C[C@H]2C(=O)NC(=O)S2)C3=CC=CC=N3 (racemic) [rosiglitazone]
Method in brief: as §1

[18] = compound: CN1C2=C(C3=C1C(=O)N(N=C3)CC4=CC(=CC=C4)N)SC(=C2)S(=O)C
Method in brief: as §1

[19] = compound: CN1CCC(CNc2ccc3ncc(-c4cccc(OC(F)(F)F)c4)n3n2)CC1
Method in brief: as §1

[20] = compound: CC1=NC(=CC=C1)C2=C(N=C(N2)C(C)(C)C)C3=CC4=NC=CN=C4C=C3
Method in brief: as §1

Chain of UniProt O75056 (O75056 whole entry, looked up): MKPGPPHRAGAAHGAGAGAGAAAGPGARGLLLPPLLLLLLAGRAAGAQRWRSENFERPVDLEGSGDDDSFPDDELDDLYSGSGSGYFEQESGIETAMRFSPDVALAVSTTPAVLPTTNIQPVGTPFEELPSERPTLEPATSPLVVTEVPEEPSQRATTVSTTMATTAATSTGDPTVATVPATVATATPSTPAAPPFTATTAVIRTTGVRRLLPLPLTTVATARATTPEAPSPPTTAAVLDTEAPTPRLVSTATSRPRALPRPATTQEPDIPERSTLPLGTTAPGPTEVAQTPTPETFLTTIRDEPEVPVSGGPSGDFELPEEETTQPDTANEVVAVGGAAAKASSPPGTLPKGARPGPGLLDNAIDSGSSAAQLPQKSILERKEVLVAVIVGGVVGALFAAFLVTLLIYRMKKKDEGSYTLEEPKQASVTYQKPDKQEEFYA
Chain of UniProt Q8WZA2 (Q8WZA2 whole entry, looked up): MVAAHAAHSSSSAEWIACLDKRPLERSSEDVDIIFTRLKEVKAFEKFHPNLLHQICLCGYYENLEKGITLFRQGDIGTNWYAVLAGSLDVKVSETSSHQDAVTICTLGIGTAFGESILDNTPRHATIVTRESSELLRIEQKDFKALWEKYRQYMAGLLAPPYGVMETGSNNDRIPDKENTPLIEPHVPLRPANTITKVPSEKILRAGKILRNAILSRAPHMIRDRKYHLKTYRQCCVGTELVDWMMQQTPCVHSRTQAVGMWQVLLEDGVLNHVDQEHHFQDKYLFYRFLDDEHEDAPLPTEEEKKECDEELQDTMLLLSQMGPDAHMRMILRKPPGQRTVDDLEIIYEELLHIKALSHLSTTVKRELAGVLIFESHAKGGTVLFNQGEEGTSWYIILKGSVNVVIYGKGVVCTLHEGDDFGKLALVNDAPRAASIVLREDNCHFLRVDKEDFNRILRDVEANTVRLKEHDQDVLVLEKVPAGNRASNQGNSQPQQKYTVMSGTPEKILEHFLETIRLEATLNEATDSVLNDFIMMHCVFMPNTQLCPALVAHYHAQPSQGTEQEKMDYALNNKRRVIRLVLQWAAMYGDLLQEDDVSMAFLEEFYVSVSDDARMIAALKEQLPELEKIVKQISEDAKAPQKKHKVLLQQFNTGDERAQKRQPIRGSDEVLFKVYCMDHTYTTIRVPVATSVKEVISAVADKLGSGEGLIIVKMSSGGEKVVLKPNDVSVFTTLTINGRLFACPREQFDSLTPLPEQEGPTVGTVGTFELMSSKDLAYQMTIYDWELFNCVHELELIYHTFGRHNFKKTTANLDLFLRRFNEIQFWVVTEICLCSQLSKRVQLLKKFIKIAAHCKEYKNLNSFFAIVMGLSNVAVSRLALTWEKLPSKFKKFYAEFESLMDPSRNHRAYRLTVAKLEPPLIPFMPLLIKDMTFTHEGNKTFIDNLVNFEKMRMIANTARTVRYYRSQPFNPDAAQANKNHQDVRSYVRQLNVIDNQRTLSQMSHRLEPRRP
Chain of UniProt Q99496 (Q99496 whole entry, looked up): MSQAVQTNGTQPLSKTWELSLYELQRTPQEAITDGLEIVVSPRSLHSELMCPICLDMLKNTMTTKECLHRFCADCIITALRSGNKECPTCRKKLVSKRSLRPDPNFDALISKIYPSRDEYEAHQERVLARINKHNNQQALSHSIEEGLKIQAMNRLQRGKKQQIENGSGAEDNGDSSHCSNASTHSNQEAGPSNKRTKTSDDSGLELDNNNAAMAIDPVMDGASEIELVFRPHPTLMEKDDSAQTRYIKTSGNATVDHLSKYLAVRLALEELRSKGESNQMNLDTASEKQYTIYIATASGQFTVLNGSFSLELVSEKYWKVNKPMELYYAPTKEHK
Chain of UniProt O00560 (O00560 whole entry, looked up): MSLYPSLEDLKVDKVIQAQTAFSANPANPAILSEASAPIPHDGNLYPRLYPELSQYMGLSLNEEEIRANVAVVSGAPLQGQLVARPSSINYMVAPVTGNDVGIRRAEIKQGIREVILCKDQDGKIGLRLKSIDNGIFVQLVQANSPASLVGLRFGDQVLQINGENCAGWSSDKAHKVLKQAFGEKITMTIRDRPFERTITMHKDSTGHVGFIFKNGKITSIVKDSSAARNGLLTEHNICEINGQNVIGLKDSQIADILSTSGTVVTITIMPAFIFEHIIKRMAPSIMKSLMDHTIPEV
Chain of UniProt Q02383 (Q02383 whole entry, looked up): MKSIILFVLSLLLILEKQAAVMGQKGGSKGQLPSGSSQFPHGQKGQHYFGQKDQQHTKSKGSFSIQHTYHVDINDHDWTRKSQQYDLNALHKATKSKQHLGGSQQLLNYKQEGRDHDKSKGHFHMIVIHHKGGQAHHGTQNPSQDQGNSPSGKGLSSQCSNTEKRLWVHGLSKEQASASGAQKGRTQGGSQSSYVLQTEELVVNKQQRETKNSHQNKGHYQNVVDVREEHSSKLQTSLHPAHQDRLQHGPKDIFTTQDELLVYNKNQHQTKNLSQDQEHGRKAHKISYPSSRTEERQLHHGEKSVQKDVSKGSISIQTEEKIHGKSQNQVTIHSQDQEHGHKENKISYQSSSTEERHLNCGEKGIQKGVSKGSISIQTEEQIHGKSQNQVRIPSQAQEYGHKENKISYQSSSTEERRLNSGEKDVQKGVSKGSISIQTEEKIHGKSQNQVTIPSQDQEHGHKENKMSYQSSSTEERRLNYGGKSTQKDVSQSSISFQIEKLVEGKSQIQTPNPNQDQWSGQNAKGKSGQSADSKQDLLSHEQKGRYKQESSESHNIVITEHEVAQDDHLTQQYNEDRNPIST
Chain of UniProt Q96NL6 (Q96NL6 whole entry, looked up): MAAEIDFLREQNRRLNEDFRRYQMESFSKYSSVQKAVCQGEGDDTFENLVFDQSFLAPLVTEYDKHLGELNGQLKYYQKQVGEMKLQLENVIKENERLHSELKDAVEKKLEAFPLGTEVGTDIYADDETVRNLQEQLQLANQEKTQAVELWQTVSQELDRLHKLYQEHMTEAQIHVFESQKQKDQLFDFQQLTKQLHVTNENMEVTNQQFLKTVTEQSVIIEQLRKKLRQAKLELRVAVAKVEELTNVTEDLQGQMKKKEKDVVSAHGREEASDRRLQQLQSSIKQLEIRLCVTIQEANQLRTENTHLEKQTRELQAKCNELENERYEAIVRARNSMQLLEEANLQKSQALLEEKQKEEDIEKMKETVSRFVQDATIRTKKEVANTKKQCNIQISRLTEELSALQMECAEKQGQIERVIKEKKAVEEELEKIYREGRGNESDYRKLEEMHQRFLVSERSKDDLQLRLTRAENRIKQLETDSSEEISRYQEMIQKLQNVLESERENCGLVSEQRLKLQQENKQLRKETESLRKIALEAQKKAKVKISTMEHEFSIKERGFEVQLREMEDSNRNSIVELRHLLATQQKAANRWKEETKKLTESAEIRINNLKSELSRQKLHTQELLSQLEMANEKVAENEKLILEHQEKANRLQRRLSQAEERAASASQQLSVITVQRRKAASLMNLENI
Chain of UniProt Q5VTB9 (Q5VTB9 whole entry, looked up): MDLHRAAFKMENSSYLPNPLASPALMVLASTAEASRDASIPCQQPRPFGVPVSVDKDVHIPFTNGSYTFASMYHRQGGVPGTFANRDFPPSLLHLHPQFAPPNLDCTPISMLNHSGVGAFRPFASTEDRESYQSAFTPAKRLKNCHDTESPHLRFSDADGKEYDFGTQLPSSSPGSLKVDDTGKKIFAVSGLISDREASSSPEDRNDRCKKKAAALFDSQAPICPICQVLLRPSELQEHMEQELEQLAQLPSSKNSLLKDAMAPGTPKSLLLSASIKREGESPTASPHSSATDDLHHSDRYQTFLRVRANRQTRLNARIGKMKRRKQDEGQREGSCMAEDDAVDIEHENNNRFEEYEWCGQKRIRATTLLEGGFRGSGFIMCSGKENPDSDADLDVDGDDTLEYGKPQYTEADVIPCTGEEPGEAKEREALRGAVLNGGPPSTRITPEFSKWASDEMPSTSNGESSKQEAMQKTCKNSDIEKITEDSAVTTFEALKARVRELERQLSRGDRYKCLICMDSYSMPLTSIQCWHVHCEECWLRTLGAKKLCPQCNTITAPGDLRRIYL
Chain of UniProt P60602 (P60602 whole entry, looked up): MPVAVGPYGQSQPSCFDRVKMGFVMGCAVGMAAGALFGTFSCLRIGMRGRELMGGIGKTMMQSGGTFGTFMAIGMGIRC
Chain of UniProt P60903 (P60903 whole entry, looked up): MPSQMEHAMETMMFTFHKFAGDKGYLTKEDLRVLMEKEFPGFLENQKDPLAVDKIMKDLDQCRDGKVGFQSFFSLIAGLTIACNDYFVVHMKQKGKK

Target | log2 fold change [1] | log2 fold change [2] | log2 fold change [3] | log2 fold change [4] | log2 fold change [5] | log2 fold change [6] | log2 fold change [7] | log2 fold change [8] | log2 fold change [9] | log2 fold change [10] | log2 fold change [11] | log2 fold change [12] | log2 fold change [13] | log2 fold change [14] | log2 fold change [15] | log2 fold change [16] | log2 fold change [17] | log2 fold change [18] | log2 fold change [19] | log2 fold change [20]
RRP36 (UniProt Q96EU6) | 0.001 | -0.168 | -0.045 | 0.24 | -0.117 | 0.002 | 0.136 | 0 | -0.218 | 0.217 | 0.376 | -0.028 | -0.203 | 0.002 | 0.201 | -0.114 | -0.25 | 0.316 | 0.288 | –
SEMG2 (UniProt Q02383) | -0.038 | – | – | -0.062 | – | – | -0.097 | – | 0.015 | 0.043 | – | 0.15 | 0.06 | – | 0.035 | – | 0.049 | – | 0.058 | –
RAPGEF4 (UniProt Q8WZA2) | -0.046 | – | – | 0.245 | -0.267 | – | -0.203 | 0.248 | 0.041 | -0.13 | – | – | -0.038 | -0.136 | – | -0.011 | 0.065 | -0.036 | – | -0.235
SDCBP isoform 2 (UniProt O00560) | 0.06 | -0.058 | 0.004 | 0.149 | – | 0.076 | -0.048 | -0.008 | 0.046 | -0.015 | -0.221 | -0.021 | 0.056 | -0.068 | -0.234 | – | 0.105 | -0.196 | -0.208 | –
SAP30 (UniProt O75446) | -0.292 | – | -0.078 | 0.025 | 0.04 | -0.157 | 0.037 | 0.019 | – | – | 0.042 | -0.039 | -0.109 | 0.115 | -0.051 | 0.013 | – | 0.175 | 0.064 | -0.164
SLC12A5 (UniProt Q9H2X9) | 0.074 | – | 0.108 | 0.001 | -0.105 | 0.081 | -0.018 | 0.016 | -0.004 | -0.007 | -0.033 | – | -0.162 | 0.002 | – | -0.013 | -0.022 | 0.316 | – | 0.198
SLC1A3 (UniProt P43003) | – | -0.047 | 0.043 | -0.099 | -0.043 | -0.095 | -0.127 | -0.1 | -0.01 | -0.065 | 0.003 | 0.018 | 0.087 | 0.037 | -0.101 | -0.048 | -0.021 | -0.286 | 0.254 | –
RALGPS2 (UniProt Q86X27) | – | – | – | 1.06 (active) | 0.023 | – | -0.128 | -0.147 | -0.116 | 0.139 | – | – | -0.247 | 0.145 | -0.203 | -0.059 | -0.082 | 0.137 | 0.082 | -0.234
ROMO1 (UniProt P60602) | 0.087 | -0.011 | 0.005 | -0.066 | – | -0.017 | -0.082 | -0.027 | -0.036 | 0.033 | 0.01 | -0.06 | -0.178 | 0.024 | -0.023 | – | -0.023 | 0.125 | 0.049 | –
RNF2 (UniProt Q99496) | 0.155 | – | 0.051 | 0.024 | -0.066 | 0.061 | 0.07 | -0.04 | -0.002 | -0.045 | -0.169 | -0.307 (active) | 0.168 | 0.1 | 0.012 | 0.007 | 0.036 | 0.063 | -0.03 | 0.022
S100A10 (UniProt P60903) | 0.128 | – | 0.181 | – | – | -0.086 | – | – | 0.113 | 0.284 | -0.048 | 0.145 | – | – | -0.056 | – | -0.094 | – | -0.026 | –
RNF220 isoform 3 (UniProt Q5VTB9) | – | – | 0.385 | – | – | 0.201 | – | -0.059 | – | – | -0.31 | – | – | -0.001 | – | – | – | – | – | –
RPS6KA5 (UniProt O75582) | – | -0.039 | 0.029 | 0.013 | – | 0.121 | 0.237 | 0.025 | – | 0.024 | -0.529 | – | 0.048 | -0.127 | – | – | – | – | – | -0.017
RABGAP1L isoform 5 (UniProt Q5R372) | -0.106 | – | -0.047 | -0.009 | – | -0.016 | -0.197 | -0.013 | 0 | – | 0.01 | 0.074 | -0.085 | 0.017 | – | – | 0.046 | 0.059 | – | -0.055
RPS3A (UniProt D6R9B6) | -0.199 | – | – | – | – | – | – | – | – | – | – | – | – | – | – | – | – | 0.247 | – | –
RNF26 (UniProt Q9BY78) | – | 0.012 | – | – | 0.281 | – | – | – | 0.124 | – | – | – | – | – | 0.077 | 0.017 | -0.131 | – | -1.04 (active) | –
RNF185 (UniProt Q96GF1) | – | -0.055 | -0.074 | – | 0.009 | 0.1 | -0.081 | -0.013 | 0.055 | -0.041 | -0.101 | -0.06 | – | 0.02 | -0.003 | 0.028 | -0.075 | – | 0.09 | –
SCLT1 (UniProt Q96NL6) | -0.057 | – | – | – | 0.045 | – | 0.01 | – | 0.049 | – | – | -0.066 | – | – | -0.116 | -0.013 | 0.01 | -0.089 | -0.029 | -0.161
RPS3 (UniProt E9PJN9) | – | 0.125 | – | – | – | – | – | – | – | 0.098 | – | – | – | – | -0.125 | – | – | 0.088 | 0.089 | –
SEPTIN5 (UniProt G3XAH0) | -0.002 | -0.046 | 0.04 | -0.255 (active) | 0.058 | 0.023 | -0.009 | 0.014 | 0.002 | – | 0.097 | 0.074 | 0.049 | -0.021 | 0.211 | 0.011 | 0.056 | -0.079 | 0.075 | –
SAFB2 (UniProt K7EQU4) | – | – | – | 0.111 | – | – | – | – | 0.295 | – | – | -0.095 | -0.11 | – | – | – | -0.269 | – | – | 0.057
SH3PXD2B (UniProt A1X283) | -0.029 | – | – | -0.052 | -0.145 | – | 0.187 | -0.548 (active) | 0.043 | -2.01 (active) | – | -0.068 | 0.048 | 0.014 | 0.097 | -0.019 | -0.008 | – | -1.2 (active) | –
SCYL3 isoform 2 (UniProt Q8IZE3) | – | -0.061 | -0.002 | 0.004 | 0.008 | 0.022 | -0.01 | 0.012 | -0.012 | -0.114 | -0.327 (active) | 0.047 | 0.058 | 0.034 | -0.101 | -0.021 | -0.012 | -0.05 | -0.015 | 0.005
SDC3 (UniProt O75056) | 0.091 | – | – | 0.016 | 0.073 | – | – | – | – | 0.223 | – | 0.067 | 0.005 | – | -0.401 | 0.006 | – | -0.017 | 0.632 | –
RBMY1E (UniProt A6NEQ0) | – | 0.009 | 0.183 | – | – | 0.082 | -0.023 | 0.059 | 0.135 | -0.068 | -0.236 | -0.034 | – | -0.134 | 0.084 | – | -0.058 | – | -0.199 | 0.075
